Screen size: about 69,000 compounds; about 8,600 (12%) showed an effect of 50% or more. What follows is part of a selection rich in strong results, with near analogues and random picks from the rest.
system: Plasmodium berghei; assay: Screen against P. berghei liver stage (PbLuc), transformed with Luciferase, at 10uM; type: functional, HepG2; conditions: tested at 10 uM

| Compound | INHIBITION |
| --- | --- |
| CC[C@@H](CO)NC(=O)c1cccc(CCC(C)(C)O)c1 | 5.78% |
| CC1(c2[nH]ncc2C(N)=O)CCN(S(=O)(=O)c2ccccc2)CC1 | 11.1% |
| CC1=Nc2c(c(=O)[nH]n2C(C)C)C(c2ccccc2)S1 (stereo unspecified) | 7.11% |
| O=C1N[C@H]2OCCC[C@H]2[C@H](c2ccc(C(=O)O)cc2)N1 | -1.25% |
| Cc1nc(C(C)C)sc1C(=O)NCCNc1ncccn1 | 26.5% |
| c1cnc(N2CCOC3(CCN(CC4CCCCC4)CC3)C2)nc1 | 34.7% |
| CC(=O)N1C[C@H]2CC[C@@H](C1)N(Cc1ccc(Cn3cccn3)cc1)C2 | 4.59% |
| N#Cc1ccnc(N2CCC(NCCN3CCOCC3)CC2)c1 | 66.5% |
| O=c1ccc(S(=O)(=O)N2CCCC2)cn1CC1CCCCO1 (stereo unspecified) | -15% |
| Cc1cccc(CNC2(CCO)CCOCC2)c1C | 27.3% |
| Cc1ncncc1C(=O)NCCn1nc2ccccn2c1=O | 12.915% |
| CCc1nnc(CN2CCCN(C(=O)c3ccccn3)CC2)o1 | -47.6% |
| O=C(c1sccc1-n1cnnn1)N1CCCCC1 | 17.4% |
| COc1ccccc1[C@@H]1CN(Cc2ccc3nsnc3c2)C[C@H]1C(=O)O | 68.2% |
| Cc1cc(C)c2ncn(CCC(C)O)c(=O)c2c1 (stereo unspecified) | 6.28% |
| Cc1cc(CN2CC[C@H]3C[C@H](C(=O)N(C)C)O[C@@H]3C2)no1 | 23.9% |
| CC(C)Nc1nc(N2CCCC2)nc2c1CN(C(C)C)CC2 | 61.8% |
| Cc1nn(C)cc1NC(=O)CN1CCN(C2CCCC2)C(=O)C1 | 19.35% |
| CN(C)c1nccc(N2CCO[C@H]3CN(CC4CCOCC4)C[C@H]32)n1 | 36.8% |
| c1cncc(C2COC3(CCN(Cc4ccsc4)CC3)C2)c1 (stereo unspecified) | 46.1% |
| COC(C)(C)CC(C)NCc1cc(-c2ccco2)on1 (stereo unspecified) | 29.2% |
| CCc1ccc(C(C)NC(=O)N2CCC(n3cncn3)CC2)cc1 (stereo unspecified) | -73.1% |
| O=C(Cc1nc(-c2ccncc2)n[nH]1)N1CCOCC1 | 78.8% |
| Cc1cnc(CNC(=O)N(Cc2ccccc2)CC(C)(C)O)s1 | 15.7% |

| Compound | INHIBITION |
| --- | --- |
| COc1ncccc1C(=O)N1CCCC1c1nc(-c2ccccc2)no1 (stereo unspecified) | 64.9% |
| COc1ncc(NCc2cc(C#N)cs2)cc1C(N)=O | 11.4% |
| Cc1nn(CCN2CCSCC2)cc1CNCC1CC1 | -22% |
| COCc1nc2cc(NCc3ncc[nH]3)ccc2o1 | -10.8% |
| COC(=O)CNC(=O)c1nc(-c2ccccc2OC)c2cnccn12 | 54.9% |
| Cc1cnc(NCC(C)(C)N2CCCCC2)nc1 | 23.3% |
| O=C(c1ccn(COc2ccc(F)cc2)n1)N1CCCCCC1 | -24.6% |
| CCSCc1cccc(NC(=O)N(C)Cc2ncnn2C)c1 | 59.7% |
| CCNC(=O)c1cnc(Cc2ccc(F)cc2)s1 | 17.4% |
| O=C(C1CCOCC1)N1CC[C@@H](O)[C@@H]1Cc1ccncc1 | -2.35% |
| c1ccc2nc(N3CCCC3c3nnc4n3CCCCC4)cnc2c1 (stereo unspecified) | 42.8% |
| O=C(Nc1ccc(Cl)cn1)C1CCCN(CCc2ccncc2)C1 (stereo unspecified) | 74.4% |
| COc1ccc(CN(Cc2cncn2C)CC2CCCO2)c(OC)c1 (stereo unspecified) | 50% |
| OCc1cc(C2CCCN2c2ncccn2)n[nH]1 (stereo unspecified) | 12.27% |
| COC(=O)N1CCC(NC(=O)c2cc(S(N)(=O)=O)ccc2C)CC1 | 14.6% |
| CCOCC(=O)NCC(Cc1cccc(F)c1)N1CCCCC1=O (stereo unspecified) | 54.1% |
| CNC(=O)CCS(=O)(=O)Cc1cc(Cl)c2c(c1)OCCCO2 | -11.4% |
| O=C(NC1(c2nccs2)CCCC1)c1[nH]nc(C2CC2)c1Cl | 56.6% |
| CN(C(=O)Nc1cccnc1)C1CCN(c2ccc(Cl)cc2)CC1 | 60.4% |
| Cn1nc(Cn2cccn2)c2c1CN(Cc1ccoc1)C2 | 20.1% |
| O=C(COc1cccc(F)c1)N1CCCCC1c1ccn2ccnc2n1 (stereo unspecified) | 1.11% |
| CC(C)NC(=O)c1nnn(-c2ccccc2)c1C1CC1 | -65.5% |
| Cc1ncc2c(n1)CN(Cc1nc(-c3cccs3)no1)CC2 | 28.8% |
| Cc1nc(NC(=O)C(C)N(C)Cc2ccc3c(c2)OCO3)sc1C (stereo unspecified) | 46.3% |

| Compound | INHIBITION |
| --- | --- |
| COc1ccccc1C1(O)CCCN(C(=O)c2cnc(SC)nc2)C1 (stereo unspecified) | 36.9% |
| CN(C)[C@@H]1CCN(C(=O)Cc2cccs2)[C@H]1Cc1ccncc1 | 74.2% |
| COCCO[C@@H]1CCN(C(=O)c2ccc(C)o2)[C@@H]1Cc1cccnc1 | 2.3% |
| Cc1nn(C)c(C)c1C(=O)NCc1cccnc1OC1CCCC1 | 37.6% |
| CC(C)n1c2ccccc2c2c1cc(C(=O)N(C)C)n2S(C)(=O)=O | 49.4% |
| CCc1nc(CN2CCCC(N(C)CCn3cccn3)C2)no1 (stereo unspecified) | 33.7% |
| CC(C)NC(=O)[C@H](C)NC(=O)N1CCN(c2ccc(Cl)cc2)CC1 | 38.1% |
| CCN(CCC1CCN(C(=O)NCc2nncn2CC)CC1)CC1CC1 | -38.2% |
| Cc1cnc(CN(Cc2ccccc2)CC2CCOCC2)cn1 | 14.2% |
| NC(=O)CCSc1ccccc1NCc1ccc(Cl)s1 | 75.7% |
| O=C1CCc2cc(S(=O)(=O)NC(=O)c3ccc4c(c3)OCO4)ccc2N1 | 39.4% |
| O=C(NCC1CC1)c1cc2c(s1)CCN2C(=O)c1ccc(F)cc1 | 4.57% |
| CCCc1nc(N[C@H]2COC[C@@H]2N2CCCC2)c2cnn(C)c2n1 | 25.8% |
| CCn1nc2c(cc1=O)CN(CC(=O)Nc1nnc(C)s1)CC2 | -29.8% |
| Cn1cccc1C(=O)NC[C@H]1C[C@@H]2CN(C(=O)c3ccno3)C[C@H]2O1 | 42.3% |
| COc1ccc(CN(CCC#N)CCN2CCOCC2)c(OC)c1 | 31.9% |
| O=C1C[C@H]2[C@H](CCN2C(=O)c2ccno2)N1CC1CC1 | 41.4% |
| CCNc1cc2c(nn1)CCN(C(=O)c1ccoc1)C2 | 39.2% |
| O=C(NS(=O)(=O)c1ccccc1Cl)c1cccc2c1OCCO2 | 49% |
| COc1ccc(CN2CCC3(CC2)CC(c2cccnc2)CO3)cc1 (stereo unspecified) | 15.4% |
| c1ccc(O[C@H]2CC[C@H]3[C@H]2OCCN3Cc2nccs2)nc1 | 6.8% |
| COc1ccc(N(C(=O)c2ccccn2)C(C)C)cc1F | 50.8% |
| CC(C)OCc1nn(C)c2c1CN(Cc1cccs1)CC2 | 35.8% |

— ChEMBL document CHEMBL4513216, “Probing the Open Global Health Chemical Diversity Library for Multistage-Active Starting Points for Next-Generation Antimalarials” (ACS Infect Dis, 2020)
